Test results: PubChem BioAssay (NCI)
This is part of a sample that, as a whole, favours compounds with a hit. Of some 83,000 tested, about 20% had one in any assay.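 Treatment: one concentration, 48 hours, 96-well format. Scoring: percent growth, with anything below 10 considered active.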 A number with no mark means an inactive call. The source made the active and inactive calls.

Columns and labels:
Experiment in all cases: NCI-60 one-dose screen, 48 h (100 = growth as untreated, 0 = no growth, -100 = all killed)
Conditions in all cases: 10 µM unless noted
[1] = system: EKVX NSCLC
[2] = system: SN12C renal
[3] = system: UO-31 renal
[4] = system: TK-10 renal
[5] = system: CAKI-1 renal
[6] = system: A498 renal
[7] = system: MOLT-4 leukemia
[8] = system: SR leukemia
[9] = system: ACHN renal
[10] = system: CCRF-CEM leukemia

| SMILES | growth [1] | growth [2] | growth [3] | growth [4] | growth [5] | growth [6] | growth [7] | growth [8] | growth [9] | growth [10] |
| --- | --- | --- | --- | --- | --- | --- | --- | --- | --- | --- |
| Cc1nn(-c2ccc(Cl)cc2)c2nc3c(nc12)c(=O)oc1ccccc13 | 108% | 101% | 101% | 107% | 98.3% | 95% |  |  |  |  |
| COc1ccc(-c2c(-c3cc(OC)c(OC)c(OC)c3)noc2N)cc1 | 45.9% | 27.6% | 41.7% | 67.3% | 28.2% | 22.8% | 13% | 8.86% (active) |  |  |
| OCc1nnn(-c2ccccc2)c1CO | 121% | 102% | 89.4% | 121% | 111% | 101% | 106% | 104% |  |  |
| CCCCC(C#N)C(N)=O (configuration not stated) | 132% | 101% | 87.8% | 107% |  | 122% | 90.2% | 93.8% | 110% | 95.8% |
| CC1CC(C)/C(=N/NC(N)=O)C(C(O)CC2CCC(=O)NC2=O)C1 (configuration not stated) | 33.6% | 18.9% | 15.9% | 53.9% | 35.5% | 71.1% | 23% | 48.5% |  | 15.6% |
| CC/C(=C\c1ccc(N(C)C)cc1)c1nc2ccccc2c(=O)[nH]1 | 93% | 106% | 108% | 51.1% |  | 118% | 140% | 77.4% | 93.4% | 110% |
| Cc1c(C(N)=O)sc2nc(SCC(=O)Nc3ccc(Cl)cc3)n(-c3ccccc3)c(=O)c12 | 98.4% | 95.2% | 121% | 52.8% |  | 192% | 156% | 106% | 106% | 86.3% |
| CCN(CC)CCOc1ccccc1-n1c(C)ccc1-c1ccccc1 | 83.8% | 91.7% | 55.2% | 85.2% | 85.1% | 65.1% | -35.2% (active) | -29.4% (active) |  | 28.1% |
| Oc1[nH]c2ccccc2c1/C=c1/ccc2c(c1)N=C(c1cc(F)cc(F)c1)N=2 | 70.7% | 68.2% | 60.2% | 114% | 52.1% | 60.5% | 21% | 19.9% |  | -3.33% (active) |
| CC(=O)Nc1ccc2c(c1)Cc1c(F)c(F)c(F)c(F)c1-2 | 70.3% | 90.2% | 58.1% | 84.7% | 86.6% | 69.1% | 99.4% | 52% |  | 58.9% |
| O=C(Cc1ccccn1)C(F)(F)C(F)(F)C(F)(F)F | 130% | 95.2% | 91.6% | 117% |  | 126% | 97% | 97.9% | 111% | 97.5% |
| COc1cc(-c2cc(C(=O)Nc3nc4ccccc4s3)nc3cc(-c4ccccc4)nn23)cc(OC)c1OC | 107% | 99.5% | 87.9% | 106% | 84.6% | 127% |  | 67% |  | 72.3% |
| COc1ccc(C2=NN(C(C)=O)C(c3cc(OC)c(OC)c(OC)c3)C2)cc1 (configuration not stated) | 95.2% | 109% | 80% | 152% | 100% | 96.5% | 118% | -9.78% (active) |  | 75.5% |
| Cc1nc(N)[nH]c(=O)c1C | 100% | 87.4% | 107% | 137% |  | 216% | 150% | 92.2% | 111% | 94.7% |
| Cn1cc(-c2csc(-c3cn(C)c4ncccc34)n2)c2cc(F)cnc21 |  | 88.9% | 99.1% | 104% | 66% | 72.9% | 80.1% |  | 94.4% | 67.4% |
| COc1ccc2c(c1)nc(N)c1c3cc(OC)c(OC)cc3cn21 |  | 56.4% | 49.8% | 48.9% | 28.5% | 35.9% | 76.4% |  | 46.4% | 47.1% |

| SMILES | growth [1] | growth [2] | growth [3] | growth [4] | growth [5] | growth [6] | growth [7] | growth [8] | growth [9] | growth [10] |
| --- | --- | --- | --- | --- | --- | --- | --- | --- | --- | --- |
| O=C1N(C2CCCCC2)C(=O)N1C1CCCCC1 | 51.3% | 49.9% |  | 8.07% (active) | 28.7% | -11.9% (active) | 15.7% | 46.6% | 11.4% | 4.67% (active) |
| COc1ccc(C(=O)Nc2nc(-c3ccc(Cl)cc3)cs2)cc1 |  | 101% | 89.4% | 122% | 96.7% | 91.5% | 97.9% | 105% | 94.4% | 104% |
| CC(=O)Oc1ccc(C2OC(c3ccc4ccccc4c3OC(C)=O)=NN2C(C)=O)c(OC(C)=O)c1 (configuration not stated) |  | 21.8% | 7.69% (active) | 34.4% | 18.7% | 35% | 2.64% (active) |  | 21.2% | 7.23% (active) |
| O=c1ccn(C2CCCO2)c(=O)[nH]1 (configuration not stated) | 107% | 109% | 95.4% | 120% | 110% |  | 97.7% | 114% |  | 97% |
| COc1ccc(Nc2ccnc(NCCCNc3ccnc4cc(Cl)ccc34)n2)cc1 |  | -21.5% (active) | -71.8% (active) | -72.3% (active) | -40.3% (active) | -7.79% (active) | -21.1% (active) |  | -96.8% (active) | -19.3% (active) |
| COc1cc(/C=C/C(=O)c2ccc(F)cc2)ccc1OCCCCCOc1cc2c(cc1OC)C(=O)N1CCCC1C=N2 (configuration not stated) | -20.9% (active) | -2.73% (active) |  | -9.06% (active) | -1.54% (active) | -65.5% (active) |  | -32.6% (active) |  |  |
| COc1cc(Oc2cc(-c3cccnc3)ccc2NC(=O)Nc2ccc(F)cc2F)cc(OC)c1OC |  | 102% | 76.8% | 116% | 94.3% | 89.9% | 84.9% | 97.4% | 121% | 97.3% |
| Cc1cc(=O)n2n1-c1ccc(Cl)cc1NC(=O)C2 |  | 99.1% | 89.6% | 117% | 88.4% | 119% | 108% | 110% | 104% | 82.6% |
| ClC1=C(Cl)C(=C2C(Cl)=C(Cl)C(Cl)=C2Cl)C(Cl)=C1Cl | 105% | 98.5% | 81% | 94.1% |  | 88.2% | 82.1% | 103% |  |  |
| O=C(/C=C/c1ccccc1Cl)c1ccc(O)cc1 | 84.8% | 67.3% | 43.6% | 78.6% |  | 91.9% | 55.1% | 27.9% |  | 30.6% |
| O=C(O)c1ccc(NC(=O)c2cccc(Nc3ccnc(C(F)(F)F)c3)c2)cc1 |  | 106% | 82% | 97.8% | 95.1% | 106% | 93.4% | 86.1% | 103% | 94.8% |
| Nc1nc(SCC2(CCl)COC2)c2[nH]cnc2n1 | 107% | 100% | 75.9% | 102% | 105% |  | 89% | 83.8% |  | 101% |
| COc1ccc(Cn2c(NCCCN(C)C)nc(=O)n(Cc3ccc(F)cc3)c2=O)cc1 |  | 95.4% | 63.6% | 110% | 83.1% | 95.6% | 84.9% | 83.5% | 105% | 114% |
| C/C(=C\CCc1ccoc1)CC/C=C(\C)CCCN1CCC(CO)CC1 |  | 71.1% | 75.1% | 97.2% | 82.7% | 45% | 24.6% | 2.6% (active) | 59.4% | 37.9% |
| COc1ccc(-c2oc3cc(O)c(OC)c(O)c3c(=O)c2OC)cc1O | 83.8% | 37.3% | 35.5% |  | 72.2% |  | 14.4% | 7.87% (active) | 37.5% | -4.31% (active) |
| O=C1OCCCCCCCCCC#Cc2ccccc21 | 115% | 113% |  | 122% | 97.1% | 98.3% | 85.7% | 87.4% |  |  |
